Measurements taken from PubChem BioAssay AID1159580 (chemical genetic matrix, 2015).
Where “and” joins values, the source holds several entries; their conditions need not be identical. Identical values can stand only once. In all, about 5,500 compounds went through this assay and about 2,000 (36%) were called active. Another 18% or so got no clear call; they are omitted. No stated cut-off is given here; in the data, active means normalized growth mostly below about 0.91 (no sharp cut-off); inconclusive means no clear call, values can overlap the other calls; inactive means mostly above about 0.92. Some of the results follow.

Assay: chemical genetic growth profiling, strain panel (AID 1159580);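 further: tested at 20 µM; growth read once vehicle control cultures reached saturation at 30 °C; 1 = growth at the plate median or of vehicle wells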
Details: S. cerevisiae deletion strains, growth OD

Measured: normalized growth

O=C1OCCN1/N=C\c1ccc([N+](=O)[O-])o1
active: locus YAL026C, strain drs2, stronger effect = lower value 0.889 | locus YDR162C, strain NBP2, stronger effect = lower value 0.771 | locus YDR392W, strain spt3, stronger effect = lower value 0.72 | locus YDR502C, strain sam2, stronger effect = lower value 0.92 | locus YER155C, strain BEM2 (second series), stronger effect = lower value 0.788 | locus YGL086W, strain mad1, stronger effect = lower value 0.923 | locus YJR043C, strain POL32, stronger effect = lower value 0.762
0.883 (inactive) and 0.85 (active): locus YJL095W, strain BCK1, stronger effect = lower value
inactive: locus YAL013W, strain DEP1, stronger effect = lower value 0.986 | locus YAL021C, strain ccr4, stronger effect = lower value 0.961 | locus YAL030W, strain snc1, stronger effect = lower value 0.999 | locus YBL061C, strain skt5, stronger effect = lower value 1 | locus YBR009C, strain hhf1, stronger effect = lower value 0.97 | locus YBR021W, strain FUR4, stronger effect = lower value 1.03 | locus YBR023C, strain chs3, stronger effect = lower value 1 | locus YBR171W, strain sec66, stronger effect = lower value 0.987 | locus YBR229C, strain ROT2, stronger effect = lower value 0.999 | locus YBR231C, strain swc5, stronger effect = lower value 0.929 | locus YBR279W, strain paf1, stronger effect = lower value 0.986 | locus YCL011C, strain gbp2, stronger effect = lower value 0.991 | locus YCL016C, strain dcc1, stronger effect = lower value 0.935 | locus YCL029C, strain bik1, stronger effect = lower value 0.97 | locus YCL061C, strain MRC1, stronger effect = lower value 0.987 | locus YCL069W, strain vba3, stronger effect = lower value 0.993 | locus YCR088W, strain abp1, stronger effect = lower value 0.976 | locus YDL005C, strain med2, stronger effect = lower value 0.998 | locus YDL035C, strain GPR1, stronger effect = lower value 0.913 | locus YDL040C, strain nat1, stronger effect = lower value 1 | locus YDL074C, strain BRE1, stronger effect = lower value 0.885 | locus YDL101C, strain DUN1, stronger effect = lower value 0.95 | locus YDL185W, strain tfp1, stronger effect = lower value 0.993 | locus YDL192W, strain arf1, stronger effect = lower value 0.99 | locus YDR001C, strain nth1, stronger effect = lower value 1 | locus YDR069C, strain doa4, stronger effect = lower value 0.928 | locus YDR101C, strain arx1, stronger effect = lower value 0.92 | locus YDR137W, strain rgp1, stronger effect = lower value 0.901 | locus YDR150W, strain NUM1, stronger effect = lower value 1.01 | locus YDR159W, strain sac3, stronger effect = lower value 1.01 | locus YDR195W, strain ref2 1.14 | locus YDR297W, strain sur2, stronger effect = lower value 0.992 | locus YDR318W, strain mcm21, stronger effect = lower value 0.919 | locus YDR334W, strain swr1, stronger effect = lower value 1.01 | locus YDR335W, strain msn5, stronger effect = lower value 0.975 | locus YDR388W, stronger effect = lower value 0.982 | locus YEL003W, strain gim4, stronger effect = lower value 0.916 | locus YEL037C, strain rad23, stronger effect = lower value 0.986 | locus YEL061C, strain CIN8 (second series), stronger effect = lower value 1 | locus YEL061C, strain CIN8, stronger effect = lower value 0.999 | locus YER015W, strain faa2, stronger effect = lower value 0.986 | locus YER016W, strain bim1, stronger effect = lower value 0.932 | locus YER110C, stronger effect = lower value 0.979 | locus YER111C, strain swi4, stronger effect = lower value 1.01 | locus YER155C, strain BEM2, stronger effect = lower value 0.996 | locus YER167W, strain BCK2, stronger effect = lower value 0.978 | locus YFR010W, strain ubp6, stronger effect = lower value 0.919 | locus YGL078C, strain dbp3, stronger effect = lower value 0.955 | locus YGL167C, strain pmr1, stronger effect = lower value 1 | locus YGL173C, strain kem1, stronger effect = lower value 0.982 | locus YGL227W, strain vid30, stronger effect = lower value 1 | locus YGL240W, strain doc1, stronger effect = lower value 0.935 | locus YGL248W, strain PDE1, stronger effect = lower value 0.944 | locus YGL253W, strain hxk2, stronger effect = lower value 0.934 | locus YGR135W, strain pre9, stronger effect = lower value 0.936 | locus YGR252W, strain gcn5, stronger effect = lower value 0.808 | locus YHR013C, strain ard1, stronger effect = lower value 1.01 | locus YHR027C, strain rpn1, stronger effect = lower value 0.967 | locus YHR030C, strain SLT2, stronger effect = lower value 1 and 0.876 | locus YHR079C, strain IRE1 (second series), stronger effect = lower value 0.937 | locus YHR079C, strain IRE1, stronger effect = lower value 0.88 | locus YHR094C, strain hxt1, stronger effect = lower value 0.999 | locus YHR129C, strain ARP1, stronger effect = lower value 0.992 | locus YHR142W, strain chs7, stronger effect = lower value 0.967 | locus YHR200W, strain rpn10, stronger effect = lower value 0.995 | locus YIL066C, strain RNR3, stronger effect = lower value 0.997 | locus YIL073C, strain SPO22, stronger effect = lower value 0.761 | locus YIL125W, strain kgd1, stronger effect = lower value 0.974 | locus YIR030C, strain dcg1, stronger effect = lower value 0.967 | locus YJL092W, strain hpr5, stronger effect = lower value 0.937 | locus YJL095W, strain BCK1 (second series), stronger effect = lower value 1.02 | locus YJL115W, strain asf1, stronger effect = lower value 0.982 | locus YJL129C, strain trk1, stronger effect = lower value 1.09 | locus YJL134W, strain LCB3, stronger effect = lower value 0.998 | locus YJL154C, strain vps35, stronger effect = lower value 0.993 | locus YJL164C, strain tpk1, stronger effect = lower value 0.962 | locus YJL166W, strain qcr8, stronger effect = lower value 0.985 | locus YJL168C, strain set2, stronger effect = lower value 0.999 | locus YJL187C, strain SWE1 (second series), stronger effect = lower value 0.971 | locus YJL187C, strain SWE1, stronger effect = lower value 1 | locus YJR066W, strain TOR1, stronger effect = lower value 0.826
